This is an account of results in PubChem BioAssay (NCI).

Values joined by “and” are separate entries in the source; they are usually repeats but may differ in a detail not shown here. Equal values may be shown once. Compounds without any hit were thinned out: in the full panel of roughly 83,000, 20% have a hit.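 Cells were grown in 96-well plates and exposed to the test compound at a single concentration for 48 hours; results are reported as percent growth, with values below 10 considered active.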 Active and inactive are the calls of the source.

One test concerns MCF7 breast. The test can be described thus: NCI-60 one-dose screen, 48 h (100 = growth as untreated, 0 = no growth, -100 = all killed). As to conditions: 10 µM. How it is done: Growth inhibition of the MCF7 human tumor cell line is measured as a screen for anti-cancer activity. Cells are grown in 96 well plates and exposed to the test compound for 48 hours. Compounds are tested at a single concentration, which is 10^-5 M for most compounds. The reported endpoint is percent growth (GI% or GIPRCNT), where numbers from 0 - 100% represent growth inhibition, and numbers from -100% - 0 represent cell death. For example, a value of 40 represents 60% growth inhibition. A value of 0 means no net growth occurred over the course of the experiment. A value of -40 indicates 40% of cells at the beginning of the experiment died by the end of the experiment. A value of -100 means all cells are dead at the end of the experiment.
NCI-60 Human Tumor Cell Lines Screen was performed using the standard one-dose NCI protocol, which is described in more detail at https://dtp.cancer.gov/discovery_development/nci-60/default.htm.
Compounds with GIPRCNT values below 10 were considered active. Activity score was based on GIPRCNT using the following formula: […]
Score is 0 for GIPRCNT values of 100 or above, 50 for GIPRCNT values of 0, and 100 for GIPRCNT values of -100.
In the case of `NC1=CC(=O)c2ccccc2C1=O`, the growth was 54.5% (inactive).

With `Cc1ccc2nc(C[n+]3ccc4ccccc4c3)ccc2c1`, the growth is 35.6% (inactive).

Take `O=C(Nc1cccc(Br)c1)Oc1cccc2cccnc12`: the growth is 92.9% (inactive).

In the case of `CCOC(=O)/C=C/c1ccc([N+](=O)[O-])o1`, the growth was 25.5% (inactive).

As to `COc1ccccc1/C=C\C(=O)c1ccccc1`, the growth is 5.24% (active).

On to `CN(Cc1cnc2nc(N)nc(N)c2n1)c1ccc(C(=O)NC(CCC(=O)O)C(=O)O)cc1` (stereo not given), for which the growth was 24.3% (inactive).

Consider `CCCCCCCCCCCCCCNCc1ccccc1`, for which the growth is 51.2% (inactive).

With `O=C1c2ccccc2C(=O)c2sc(Nc3ccc(Cl)cc3)nc21`, the growth was -60.3% (active).

Take `CCC(CCCN(CC)CCc1ccccc1)OC(=O)c1cc(OC)c(OC)c(OC)c1` (stereo not given): the growth was 85.9% (inactive).

In the case of `O=C1c2cccnc2-c2nccc3c2c1nc1cc(Br)ccc13`, the growth was -41.9% (active) and -57.8% (active).

On to `CN(C)c1ccc(/C=N/N=C(\C#N)[S][Sn]([Cl])([c]2ccccc2)[c]2ccccc2)cc1`, for which the growth is -81.9% (active).

For `O=C(O)c1c(Cl)c(Cl)c(Cl)c(Cl)c1-c1c2cc(I)c(=O)c(I)c-2oc2c(I)c(O)c(I)cc12`, the growth was 101% (inactive) and 98.9% (inactive) and 81.2% (inactive).

Consider `N#Cc1ccc([N+](=O)[O-])o1`, for which the growth is 101% (inactive).

Regarding `O=C(Nc1c(Cl)cccc1Cl)Oc1cccc2cccnc12`, the growth is 3.58% (active).

For the compound `C=CCOc1ccc(N=NC(C#N)C#N)cc1`, the growth was 22.6% (inactive).

Turning to `Cc1ccc2nc(-[n+]3cc4ccccc4cc3C)ccc2c1`, the growth was 20.3% (inactive).

`C1=C(c2ccccc2)C(c2ccc(OCCN3CCCCC3)cc2)Oc2ccccc21` (stereo not given): the growth was 6.42% (active).

Regarding `COC(=O)c1nc(=S)[nH]c(C(=O)OC)c1C(=O)c1ccccn1`, the growth was 14.6% (inactive).

For `CNc1ccc2c(c1)c1ccccc1n2C`, the growth was 97.5% (inactive).

With `O=C(Nc1ccccc1)Oc1c(Cl)c(Cl)c(Cl)c(Cl)c1Cl`, the growth is 98.1% (inactive) and 91.5% (inactive).

Consider `O=C1C=CC(=O)N1C1c2ccccc2-c2ccccc21`, for which the growth was 85.8% (inactive).

As for `C=C(Cl)C(=NC(C)(C)C)Nc1ccccc1C`, the growth was 66.6% (inactive).

Turning to `CC(C)(C)c1ccc(O)c(C2CCCCC2)c1`, the growth was 101% (inactive).

`O[C@H]1[C@H]2c3cc4c(cc3CN3CCC(=C[C@@H]1O)[C@H]23)OCO4`: the growth is 11.7% (inactive).

With `CC(=O)C(=Cc1ccc(C=C(C(C)=O)C(C)=O)cc1)C(C)=O`, the growth is 1.33% (active).

On to `CN(C)C(=O)c1ccc(SC(=S)NCc2ccccc2)cc1`, for which the growth was 67.3% (inactive).

As for `OC(CNc1ccnc2cc(Cl)ccc12)CNc1ccnc2cc(Cl)ccc12`, the growth is 18.5% (inactive).

As to `Cc1cc(N)c2ccccc2[n+]1CCCCCCCCCC[n+]1c(C)cc(N)c2ccccc21`, the growth was 11.9% (inactive) and -3.39% (active).

In the case of `Oc1c(Br)c(Br)c(O)c(Br)c1Br`, the growth is 67% (inactive).

Take `CCCCCC(CCCCC)C(=O)O`: the growth is 100% (inactive).

As to `CCCCCCCCCCCCCCCC[N+](C)(CCO)Cc1cnc[nH]1` (stereo not given), the growth is -18.4% (active).

Regarding `CC1OC(OC2C(OC3CCC4(C)C(CCC5(C)C4CC=C4C6CC(C)(C)CCC6(CO)C(O)CC45C)C3(C)C)OC(C(=O)O)C(OC3OC(COC4OC(CO)C(O)C(O)C4O)C(O)C(O)C3O)C2O)C(O)C(O)C1O` (stereo not given), the growth was -67.7% (active).

Consider `c1ccc2c(c1)Nc1cc3ccccc3cc1N2`, for which the growth is 2.88% (active).

As to `CCC1OC(OC)C=CC1=O` (stereo not given), the growth was 89.9% (inactive).

With `CNC(=O)N/N=C/c1ccc([N+](=O)[O-])o1`, the growth was 95.3% (inactive).

Still in this test, the particulars now being: 100 µM.
In the case of `O=C(Nc1cccc(Br)c1)Oc1ccc(Cl)c2cccnc12`, the growth was -30.3% (active).

For `O=C(Nc1cccc(Br)c1)Oc1cccc2cccnc12`, the growth was -37.7% (active).

Regarding `O=C(O)c1c(Cl)c(Cl)c(Cl)c(Cl)c1-c1c2cc(I)c(=O)c(I)c-2oc2c(I)c(O)c(I)cc12`, the growth is -38.3% (active).

As for `O=C(Nc1c(Cl)cccc1Cl)Oc1cccc2cccnc12`, the growth was -1.84% (active).

In the case of `CN(C)C(=O)c1ccc(SC(=S)NCc2ccccc2)cc1`, the growth is -7.59% (active).
